# Only some compounds are listed: those with a hit (about 3.5% of all), similar ones and a draw of the others.
# FBW7 activator = FBW7 E3 ligase activators, primary screen, biochemical, AlphaScreen, human; normalized activity (activation), % at 26.1 µM; 650,000 tested, 0.13% active; F-box/WD repeat-containing protein 7 (Homo sapiens), Q969H0; AID 1259310, 2017; AlphaScreen FBW7–phospho-cyclin E peptide binding, activator screen; in the data active = normalized activity above about 1.9%;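 also: purified mutant Fbw7 with reduced substrate affinity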
# Target sequence (Q969H0 whole entry, looked up): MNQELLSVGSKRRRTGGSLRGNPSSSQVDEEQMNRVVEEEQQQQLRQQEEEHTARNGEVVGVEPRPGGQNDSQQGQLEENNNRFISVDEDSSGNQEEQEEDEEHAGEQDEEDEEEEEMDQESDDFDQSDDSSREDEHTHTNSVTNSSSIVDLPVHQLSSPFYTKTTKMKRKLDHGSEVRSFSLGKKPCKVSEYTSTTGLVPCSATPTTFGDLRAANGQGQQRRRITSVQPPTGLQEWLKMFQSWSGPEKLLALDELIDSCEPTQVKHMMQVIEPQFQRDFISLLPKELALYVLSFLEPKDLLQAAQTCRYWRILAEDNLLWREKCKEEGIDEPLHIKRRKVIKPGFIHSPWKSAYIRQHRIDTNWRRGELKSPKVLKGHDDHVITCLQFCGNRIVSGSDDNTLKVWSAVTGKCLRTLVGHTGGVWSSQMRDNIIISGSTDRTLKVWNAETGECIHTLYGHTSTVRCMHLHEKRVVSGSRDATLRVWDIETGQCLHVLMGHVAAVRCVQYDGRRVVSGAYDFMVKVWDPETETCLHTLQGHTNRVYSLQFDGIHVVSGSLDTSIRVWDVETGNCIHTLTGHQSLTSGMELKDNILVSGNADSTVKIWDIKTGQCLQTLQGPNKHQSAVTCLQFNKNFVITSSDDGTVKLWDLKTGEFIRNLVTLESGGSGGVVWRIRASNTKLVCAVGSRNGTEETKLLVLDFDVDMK
# MITF inh = MITF inhibitors, primary screen, biochemical, AlphaScreen, human; inhibition, % at 2.6 µM; AlphaScreen MITF homodimerization, bead proximity signal; AID 1259374, 2018; 650,000 tested, 0.91% active; in the data active = inhibition above about 50%;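 also: 0% = vehicle wells with protein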
# GPR151 activ = activators of human GPR151, primary screen, cell-based, PathHunter beta-arrestin, luminescence | activation, % at 11.2 µM | AID 1508602, 2020 | 650,000 tested, 1% active | G-protein coupled receptor 151 (Homo sapiens), Q8TDV0 | PathHunter beta-arrestin GPR151 cells; in the data active = activation above about 4.9%;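 also: 0% = median of compound wells and 100% = cells with positive control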
# TEAD-YAP block = TEAD-YAP interaction inhibition, primary screen, TEAD-YAP interaction inhibitor project, luminescence, HEK-TIYL cells | TEAD-Gal4/YAP UAS-luciferase luminescence | inhibition, % at 9.12 µM | 640,000 tested, 1.4% active | AID 1259422, 2018; in the data active = inhibition above about 32%;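 also: 0% = median of test compound wells and 100% = reference inhibitor wells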
# MITF inh conf = MITF inhibitors, retest of hits, confirmation, biochemical, AlphaScreen, triplicate; shares compounds with MITF inh; AlphaScreen MITF homodimerization, biotin/His-MITF beads; inhibition, % at 2.6 µM; 4,700 tested, 16% active; AID 1259372, 2018;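 active = inhibition above a cutoff derived from the DMSO control wells, cut at about 28% in these data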;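 also: 0% = MITF dimer wells with DMSO only; inhibitors lower the bead chemiluminescence by keeping MITF from dimerizing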
# AS interf DR = AlphaScreen optical interference compounds, dose response, counter-screen, biochemical, HTS | AlphaScreen optical interference counterscreen, cell-free | IC50, µM | AID 1259373, 2018 | 480 tested, 6% active | shares compounds with MITF inh; call rule not given here
# AlphaScreen intf2 = AlphaScreen optical interference compounds, counter-screen for MITF inhibitor project, biochemical, triplicate. AID 1259376, 2018. 4,700 tested, 7.6% active. inhibition, % at 2.6 µM. LysRS AlphaScreen counterscreen, signal interference. shares compounds with MITF inh;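 active = inhibition above a cutoff derived from the DMSO control wells, cut at about 30% in these data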
# Active calls of the source: *; / = no result shown; ! = not active in a repeat.
SMILES,FBW7 activator,MITF inh,GPR151 activ,TEAD-YAP block,MITF inh conf,AlphaScreen intf2,others
O=C1OC(c2ccccc2Br)=N/C1=C\c1ccccc1[N+](=O)[O-],0,11,-1,-5,/,/,
Brc1ccc(CN2CCN(Cc3ccccc3)CC2)o1,0,55*,0,1,4,15,
Cc1ccc(/C=C(\C#N)C(=O)Nc2c(Cl)cccc2Cl)o1,0,74*,-2,-14,5,18,
COc1ccc(CN2CCN(CCOc3ccc([N+](=O)[O-])c(C)c3)CC2)c(OC)c1OC,0,83*,0,6,-2,9,
C=CCc1cc(OC)ccc1OCCN1CCN(C)CC1,0,67*,-2,16,11,3,
FC(F)(F)c1ccccc1CN1CCOCC1,0,77*,0,8,3,-1,
CC(C)c1cc(CNC(=O)c2cc(COc3ccc4ncccc4c3)on2)on1,0,12,0,18,/,/,
COc1ccc(NC(=O)CNC(=O)c2nn(-c3ccc(OC)c(OC)c3)c(=O)c3ccccc23)cc1Cl,0,16,3,6,/,/,
Cc1ccccc1CN1CCN(C(=O)c2cccc(Cl)c2)CC1,1,63*,1,-6,7,12,
CCCN1C(=O)CC(c2ccc(OC)c(OC)c2)S(=O)(=O)c2ccccc21 (stereo not drawn),0,4,0,2,/,/,
CN1CCC(N(C)Cc2ccc(Cl)cc2)CC1,0,53*,1,-11,-5,0,
COc1cc(-c2ccnc(N)n2)ccc1NC(=O)[C@H]1COc2ccccc2O1,2.5*,66*,1,7,52*,-3,AS interf DR=>6.5
CN1CCN(CCOCCOc2ccc(Cl)c(Cl)c2)CC1,0,57*,-1,10,-1,0,
C=CCc1ccccc1OCCNCCOC,0,52*,-2,2,7,7,
COC(=O)Nc1ccc(S(=O)(=O)N2CCC(C)CC2)cc1,0,75*,1,2,7,19,
Cc1c(Cl)cccc1N1C(N)=C(C#N)C(c2ccc(C(C)(C)C)s2)C2=C1CC(C)(C)CC2=O (stereo not drawn),0,2,-1,-10,/,/,
Cc1ccc(S(=O)(=O)NCCSC(C)(C)C)cc1[N+](=O)[O-],0,11,4,7,/,/,
Cc1ccc(CN2CCN(c3ccc([N+](=O)[O-])cc3)CC2)s1,1,70*,0,2,-3,3,
Cc1ccc(C(=O)N2CCN3C(=O)[C@@H]([C@H](C)O)NC(=O)[C@H]3C2)cc1,0,11,-1,-7,/,/,
CN(NC(=O)CN1CCOCC1)c1ccccc1,0,51*,-1,-5,1,10,
O=[N+]([O-])c1ccccc1CN1CCN(Cc2ccncc2)CC1,0,65*,0,-3,3,1,
CC1(C)S[C@@H]2[C@H](NC(=O)[C@H](C(=O)O)c3cccs3)C(=O)N2[C@H]1C(=O)O,0,-17,1,-3,/,/,
CN(C)/C=C1/C(=O)N(c2nc3ccccc3s2)N=C1c1ccccc1,0,0,0,5,/,/,
COC(=O)CCNCC(c1ccco1)N1CCCCC1 (stereo not drawn),0,54*,0,1,-2,1,
CC(C)(C)NC(=O)/C(=C\c1ccccc1Cl)NC(=O)c1ccc([N+](=O)[O-])cc1,0,-6,1,16,/,/,
SMILES,FBW7 activator,MITF inh,GPR151 activ,TEAD-YAP block,MITF inh conf,AlphaScreen intf2,others
Cc1ccc(/C=C2/SC(=Nc3cccc(C)c3)NC2=O)cc1,0,-12,-1,8,/,/,
COc1ccc(OC)c(CN2CCN(Cc3ccccc3F)CC2)c1,0,77*,2,-6,-4,-2,
COc1ccc(N(CC(=O)Nc2ccccc2C)S(=O)(=O)c2c(C)n[nH]c2C)cc1,0,24,2,11,/,/,
CCOc1cc(CN2CCN(Cc3ccc(Cl)cc3)CC2)ccc1OC,0,61*,-1,-4,6,9,
COc1ccc([N+](=O)[O-])cc1C1=N/C(=C/c2ccccc2F)C(=O)O1,0,2,1,-9,/,/,
CC1CCC(N2CCN(Cc3cccnc3)CC2)CC1 (stereo not drawn),0,84*,0,7,-5,15,
CCc1cc(OCCOCCN2CCN(CC)CC2)ccc1Cl,0,68*,-2,-20,4,18,
COc1ccc(C(=O)NC(=S)Nc2cccc(C(=O)O)c2C)cc1,0,32,-2,-61,/,/,
CNCCOc1ccc(C(C)(C)c2ccccc2)cc1,1,52*,-1,-5,6,18,
Cc1cc(NC(=O)C(C)NCc2cccs2)no1 (stereo not drawn),0,54*,1,-37,6,6,
CC(NC(=O)/C(=C/c1ccc([N+](=O)[O-])cc1)NC(=O)c1cccc(Br)c1)C(=O)O (stereo not drawn),0,12,0,1,/,/,
Cc1ccc2nc3sc(C(=O)Nc4c(C)[nH]c(=O)[nH]c4=O)c(N)c3cc2c1,0,0,1,0,/,/,
Cc1cccc2sc(N3CCN(C(=O)C4CCCN4S(=O)(=O)c4cccs4)CC3)nc12 (stereo not drawn),0,-3,0,1,/,/,
COc1cccc(C(=O)N2CCN(C3CCN(Cc4ccccc4)CC3)CC2)c1,0,54*,0,-7,-8,-10,
O=C(CN1C(=O)/C(=c2/sc3nc4ccccc4n3c2=O)c2ccccc21)Nc1ccc(F)cc1,0,4,2,5,/,/,
O=C(CCS(=O)(=O)c1ccc(Br)s1)NC1CCCc2ccccc21 (stereo not drawn),0,-4,0,7,/,/,
O=C(NCc1ccco1)Nc1c[nH]c2cccnc2c1=O,-1,59*,-1,-4,81*,87*,
COc1cc(C(=O)N2CCN(Cc3ccc(Br)cc3)CC2)cc(OC)c1OC,0,54*,0,-3,9,9,
CCN(Cc1ccccc1)C1CCN(Cc2ccccn2)CC1,0,59*,-1,4,-10,0,
CCc1ccc(NC(=O)c2cccs2)cc1,0,5,-4,-32,/,/,
COc1ccc2c(c1)SC(C)C(=O)N2Cc1ccccc1OC (stereo not drawn),0,-12,0,1,/,/,
CSc1nsc(NC(=O)c2ccc(F)cc2F)n1,0,2,-10,-64,/,/,

# From PubChem
